Screens: PubChem, several laboratories
ERa coact pot: enhances coactivator binding to human estrogen receptor alpha; P03372; TR-FRET ERalpha-LBD/SRC-Cy5 coactivator binding, 2 h; 100 = basal binding, no effect; coactivator binding (% of control), % at 25.6 µM; actives 1.3% (n = 86,000); AID 639; in the data active means activity above about 200%;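 further: binding measured in presence of low estradiol as agonist stimulus; 0% = peptide alone without receptor and 100% = receptor with peptide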
FAK inh: FAK (human) kinase inhibition; AID 727; inhibition, %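 (tested at 7 µM)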; Q05397; actives 0.84% (n = 97,000); biochemical FAK kinase activity assay;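 further: 0% = DMSO and 100% = reference compound high control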
Target sequence (Q05397 whole entry, looked up): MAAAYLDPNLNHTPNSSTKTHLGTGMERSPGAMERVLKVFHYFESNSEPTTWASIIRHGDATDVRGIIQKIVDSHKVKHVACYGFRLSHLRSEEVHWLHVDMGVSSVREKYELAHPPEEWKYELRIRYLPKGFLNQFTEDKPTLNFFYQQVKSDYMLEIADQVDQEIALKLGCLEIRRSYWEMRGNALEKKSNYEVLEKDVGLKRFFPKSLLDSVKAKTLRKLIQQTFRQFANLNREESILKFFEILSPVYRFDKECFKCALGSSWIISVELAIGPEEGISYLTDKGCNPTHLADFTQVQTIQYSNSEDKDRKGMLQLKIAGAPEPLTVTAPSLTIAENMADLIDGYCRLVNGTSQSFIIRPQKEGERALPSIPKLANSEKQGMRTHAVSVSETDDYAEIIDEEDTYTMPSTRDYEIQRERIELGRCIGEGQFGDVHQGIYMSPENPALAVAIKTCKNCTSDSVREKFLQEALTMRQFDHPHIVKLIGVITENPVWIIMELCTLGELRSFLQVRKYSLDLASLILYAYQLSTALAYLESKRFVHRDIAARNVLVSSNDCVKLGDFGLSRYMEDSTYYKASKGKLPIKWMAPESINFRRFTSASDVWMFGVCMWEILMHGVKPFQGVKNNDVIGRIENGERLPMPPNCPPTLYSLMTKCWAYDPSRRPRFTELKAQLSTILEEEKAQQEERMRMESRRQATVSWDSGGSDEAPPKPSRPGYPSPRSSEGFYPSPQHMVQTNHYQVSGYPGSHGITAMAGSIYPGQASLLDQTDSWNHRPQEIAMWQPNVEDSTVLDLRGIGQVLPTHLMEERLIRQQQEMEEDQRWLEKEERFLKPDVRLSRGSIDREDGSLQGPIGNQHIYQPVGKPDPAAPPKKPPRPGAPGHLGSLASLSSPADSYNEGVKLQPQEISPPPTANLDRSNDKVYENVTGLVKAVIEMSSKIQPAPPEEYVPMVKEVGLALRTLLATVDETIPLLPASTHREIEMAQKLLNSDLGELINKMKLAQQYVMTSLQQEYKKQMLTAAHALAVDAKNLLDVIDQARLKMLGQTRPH
ERb coact inh: blocks coactivator binding to human estrogen receptor beta. Q92731. TR-FRET ER-beta LBD / SRC1-Cy5 peptide binding; receptor agonist-loaded with 1 µM estradiol. inhibition, % at 25.6 µM. actives 1.3% (n = 86,000). AID 633;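 active means compounds whose percent inhibition of the receptor-coactivator binding signal exceeds about 50% in the single-dose screen, limit read from the data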;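 further: 0% = receptor plus peptide wells without compound and 100% = peptide-only wells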
ERa coact inh: blocks coactivator binding to human estrogen receptor alpha; P03372; AID 629; inhibition, % at 25.6 µM; TR-FRET ER-alpha LBD / SRC-1 peptide, estradiol-bound; actives 1.7% (n = 86,000); in the data active means inhibition above about 50%;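 further: 0% = receptor plus peptide control and 100% = peptide only without receptor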
FAK inh conf: FAK (human) inhibition confirmed | actives 28% (n = 750) | inhibition, % at 7 µM | FAK kinase biochemical inhibition assay | shares compounds with FAK inh
Numbers without * were called inactive; x = not tested or not shown; [ ] = remark or other dose. In the library only some 3.2% were active in any assay of this set; here they are far more common. Unless noted, no stated cut-off is given here; in the data, active means inhibition above about 19%; inactive means the rest.

SMILES	ERa coact pot	FAK inh	ERb coact inh	ERa coact inh	others
CCOC(=O)c1c(N)n(Cc2ccco2)c2nc3ccccc3nc12	88	3	36	14
CC12CN3CC(C)(CN(C1)C3c1ccncc1)C2=O (centres undefined)	116	-2	93*[fluorescence artefact?]	-5
COc1ccc(OCC(=O)Nc2ccc(Cl)cc2C(=O)c2ccccc2)cc1	x	25*	x	x	FAK inh conf=-1
COc1ccccc1N1C(=O)NC(=O)C(CCc2ccncc2)(CCc2ccncc2)C1=O	126	1	-11	0
COC(=O)C(O)(c1ccc(N(C)C(=O)OC(C)C)cc1)C(F)(F)F (centres undefined)	101	-1	68*	4
CCOCCN1CCN(c2nnc3n2-c2ccc(Cl)cc2C(c2ccccc2Cl)=NC3)CC1	x	-5	x	x
C=CCn1c(O)c(C(CC)=Nc2ccc(N(CC)CC)cc2)c(=O)[nH]c1=O	x	0	x	x
O=C(c1ccccc1F)c1cn(CC(=O)N2CCCCC2)c2ccccc12	97	1	-11	-7
CCCCn1c(NC(=O)c2ccco2)c(C(=O)OCC)c2nc3ccccc3nc21	85	27*	4	4	FAK inh conf=0
O=C(c1ccc(CS(=O)(=O)c2ccccc2)o1)N1CCC2(CC1)OCCO2	33	1	74*[fluorescence artefact?]	46
C[C@H]1CCCC(=O)CCC/C=C/c2cc(O)cc(O)c2C(=O)O1	97	35*	15	24	FAK inh conf=31*
O=C(c1ccc(CS(=O)(=O)c2ccc(Br)cc2)o1)N1CCC2(CC1)OCCO2	99	-1	12	2
O=C(C1CCC(=O)N1Cc1ccccc1Cl)N1CCC2(CC1)OCCO2 (centres undefined)	809*[fluorescence artefact?]	0	-1	-6
CC12CN3CN(C1)CC(c1ccccc1)(C3)C2=O	94	0	19	25
C=CP(=O)(O)c1ccccc1	94	x	-1	-1
CCOc1ccccc1-n1c(O)c(C=Nc2ccc(N(CC)CC)cc2)c(=O)[nH]c1=O	91	x	33	62*[fluorescence artefact?]
CC(C)C1(C)N=C(c2ncccc2C(=O)O)NC1=O (centres undefined)	x	-1	x	x
O=C1CN=C(c2cccs2)c2c(sc3c2CCCC3)N1	97	2	64*[fluorescence artefact?]	3
CN(C)c1ccc(NC(=O)CN2C(=O)CN=C(c3ccccc3)c3ccccc32)cc1	52	8	53*[fluorescence artefact?]	22
CCCC(=O)NC(Oc1ccccc1Cl)C(Cl)(Cl)Cl (centres undefined)	x	3	x	x
O=C(c1ccc2nc(-c3ccco3)c(-c3ccco3)nc2c1)N1CCC2(CC1)OCCO2	39	x	76*[fluorescence artefact?]	56*[fluorescence artefact?]
Cc1nc2cc(C(=O)N3CCC4(CC3)OCCO4)ccc2n1-c1cccc(F)c1	122	-2	-9	3
COCC(C)OC(=O)c1c(N)n(Cc2ccco2)c2nc3ccccc3nc12 (centres undefined)	84	3	58*[fluorescence artefact?]	7
Clc1cccc(Cl)c1C1N2CCCN12 (centres undefined)	122	0	81*[fluorescence artefact?]	-2
CCN(CC)c1ccc(N=Cc2c(O)n(-c3ccccc3C)c(=O)[nH]c2=O)cc1	99	0	27	1
SMILES	ERa coact pot	FAK inh	ERb coact inh	ERa coact inh	others
CCSc1cc(C2C(C#N)=C(N)Oc3n[nH]c(C)c32)c(C)o1 (centres undefined)	69	4	0	-4
O=c1cccc2n1CC1CC2CN(C(c2ccccc2)c2sc3ncnn3c2O)C1 (centres undefined)	3	x	-2	-7
CCOc1ccccc1N1C(=O)NC(=O)C(CCc2ccncc2)(CCc2ccncc2)C1=O	384*	1	-16	-8
COc1ccc(Cn2c(N)c(C(=O)NCc3ccco3)c3nc4ccccc4nc32)cc1	81	3	39	73*
CC(C)N1C(=O)CCC1C(=O)N1CCC2(CC1)OCCO2 (centres undefined)	107	0	-7	-4
CC12CN3CC(C)(CN(C1)C31CCSCC1)C2=O	121	-3	-6	-9
CC1=CC(=C2C(=O)NC(=S)NC2=O)C=C(C(F)(F)F)N1C	62	0	63*[fluorescence artefact?]	52*[fluorescence artefact?]
CCOC(=O)C1=C(N)OC2=C(C(=O)CC(C)(C)C2)C12C(=O)Nc1ccccc12 (centres undefined)	x	-5	x	x
C=CCOc1ccc(CC2C(=O)N(C)C(=O)N(C)C2=O)cc1	97	7	37	57*
